Measured values from PubChem BioAssay (Tox21).
Several values for one entry are separate records, joined by “and”; a condition that tells them apart may be missing. Equal values may be shown once. Results filed as inconclusive are left out. Activity calls are given as the source filed them. Unless noted, calls follow the shape of the dose curve; as a rule, active = well fitted curve in the direction sought with a large enough effect in the repeat runs; inconclusive = weak or mixed curves; inactive = no such curve, though single readings can be large; an effect the other way counts as inactive or inconclusive.

How the values were obtained:
[1] = qHTS assay to identify small molecule agonists of the androgen receptor (AR) signaling pathway in the presence of an antagonist - cell viability counter screen (AID 1259379); settings: MDA-kb2 viability, CellTiter-Fluor, 16 h; series mostly up to 92.4 µM; also: nearly all actives have a fitted effect of over 25% in size; also: potency is read from the fitted curve at half-maximal effect;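 as to activity change, negative = cytotoxicity: MDA-kb2 human breast cancer cells carrying an MMTV luciferase reporter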
Outline: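 Cytotoxicity counter-screen run in the same wells as the nilutamide-challenged (3.0 µM final) AR agonist assay in MDA-kb2 cells. Compounds tested at 15 concentrations for 16 h, 37 °C without CO2; CellTiter-Fluor fluorescence read.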

[2] = qHTS assay to identify small molecule agonists of the estrogen receptor beta (ER-beta) signaling pathway - cell viability counter screen (AID 1259380); settings: ER-beta-bla HEK293T viability, CellTiter-Glo luminescence, 16 h; series mostly up to 92.4 µM; also: nearly all actives have a fitted effect of over 30% in size; also: potency is read from the fitted curve at half-maximal effect
Outline: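 Cell viability counter screen: CellTiter-Glo luminescence (30 min, room temperature) measured in the same wells as the beta-lactamase readout, after 16 hr compound exposure at 37C of ER-beta-bla HEK293T cells in 2% charcoal-stripped FBS medium.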

[3] = qHTS assay to identify small molecule antagonists of the estrogen receptor beta (ER-beta) signaling pathway - cell viability counter screen (AID 1259382); settings: ER-beta-UAS-bla HEK293T viability, CellTiter-Glo luminescence, 16 h; series mostly up to 92.4 µM; also: nearly all actives have a fitted effect of over 55% in size; also: potency is read from the fitted curve at half-maximal effect;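 as to activity change, negative = cytotoxicity: HEK293T cells carrying ER-beta-UAS-bla reporter stimulated with estradiol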
Outline: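 Cytotoxicity was measured in the same wells by CellTiter-Glo luminescence after 30 min at room temperature. Cells were ER-beta-bla HEK293T in charcoal-stripped serum, given compound together with 1 nM E2 and incubated 16 h at 37C.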

[4] = target: Estrogen receptor (Homo sapiens) (UniProt P03372); experiment: qHTS assay to identify small molecule agonists of the estrogen receptor alpha (ER-alpha) signaling pathway in the presence of an antagonist (AID 1259383; calls by dose curve; also: nearly all actives have a fitted effect of over 15% in size; also: potency is read from the fitted curve at half-maximal effect; as to activation: top concentration of the series differs between compounds); settings: VM7Luc4E2 cells, ERE-luciferase, +ICI-182,780, 22 h; series mostly up to 92.4 µM
Outline: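 Agonist-mode confirmation run in the presence of 10.0nM (final) ICI-182,780 antagonist. The reporter was ERE-driven luciferase in VM7Luc4E2 cells, grown in charcoal-stripped serum. Cells were exposed to 15-concentration compound series for 22hr, then ONE-Glo luminescence was read.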

[5] = qHTS assay to identify small molecule agonists or antagonists of the thyroid stimulating hormone receptor (TSHR) signaling pathway - wild type cell line counter screen (AID 1259384; calls by dose curve); settings: HEK293 wild type, cAMP HTRF counter-screen, hits give high values; series mostly up to 92.4 µM
Outline: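 Counter screen in untransfected Hek293: compounds (15-point titration, triplicate) plus phosphodiesterase inhibitor Ro20-1724 added after 18 h plating; 30 min RT. Intracellular cAMP via competitive d2/cryptate immunoassay, 1 h incubation.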

[6] = target: Thyrotropin receptor (Homo sapiens) (UniProt P16473); experiment: qHTS assay to identify small molecule antagonists of the thyroid stimulating hormone receptor (TSHR) signaling pathway (AID 1259385; calls by dose curve; also: nearly all actives have a fitted effect of over 20% in size; also: potency is read from the fitted curve at half-maximal effect); settings: TSHR-HEK293 cAMP HTRF, TSH-stimulated antagonist mode; series mostly up to 92.4 µM
Outline: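 Antagonist mode: compound-treated TSHR-expressing HEK293 cells were stimulated with 1.5 ng/mL TSH (final) in presence of Ro20-1724 for 30 min at RT. HTRF cAMP detection after 1 h; each compound tested at 15 concentrations, triplicate.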

[7] = qHTS assay to identify small molecule agonists of the estrogen receptor alpha (ER-alpha) signaling pathway in the presence of an antagonist - cell viability counter screen (AID 1259386); settings: VM7Luc4E2 viability, CellTiter-Fluor fluorescence, 22 h; series mostly up to 92.4 µM; also: nearly all actives have a fitted effect of over 30% in size; also: potency is read from the fitted curve at half-maximal effect
Outline: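 Compounds tested at 15 concentrations for 22 h at 37C alongside 10.0nM (final) ICI-182,780 antagonist, in VM7Luc4E2 cells grown in phenol red-free, charcoal-stripped medium. Viability read by CellTiter-Fluor fluorescence after 1 h reagent incubation.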

[8] = target: Progesterone receptor (Homo sapiens) (UniProt P06401); experiment: qHTS assay to identify small molecule agonists of the progesterone receptor (PR) signaling pathway (AID 1346784; calls by dose curve; also: nearly all actives have a fitted effect of over 30% in size; also: potency is read from the fitted curve at half-maximal effect); settings: PR-UAS-bla HEK293T, beta-lactamase FRET ratio, 16 h; series mostly up to 92.4 µM
Outline: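 Agonist mode, quantitative HTS format in a HEK 293T line expressing a UAS-controlled beta-lactamase reporter; 16 hr compound exposure at 37C in 2% charcoal-stripped FBS, then LiveBLAzer B/G FRET fluorescence.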

[9] = target: Androgen receptor (Homo sapiens) (UniProt P10275); experiment: qHTS assay to identify small molecule agonists of the androgen receptor (AR) signaling pathway in the presence of an antagonist (AID 1259381; calls by dose curve; also: nearly all actives have a fitted effect of over 15% in size); settings: MDA-kb2 MMTV-luciferase, AR agonist + nilutamide, 16 h; series mostly up to 92.4 µM
Outline: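 Agonist-mode confirmation run against 3.0 uM final nilutamide: compounds titrated at 15 concentrations onto MDA-kb2 MMTV-luciferase reporter cells. Luminescence measured with ONE-Glo following 16 hr incubation, 37C, 0% CO2.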
% is scaled to controls: 0 for no effect and ±100 for the full control effect.

Chain of Thyrotropin receptor (Homo sapiens) (P16473 whole entry, looked up): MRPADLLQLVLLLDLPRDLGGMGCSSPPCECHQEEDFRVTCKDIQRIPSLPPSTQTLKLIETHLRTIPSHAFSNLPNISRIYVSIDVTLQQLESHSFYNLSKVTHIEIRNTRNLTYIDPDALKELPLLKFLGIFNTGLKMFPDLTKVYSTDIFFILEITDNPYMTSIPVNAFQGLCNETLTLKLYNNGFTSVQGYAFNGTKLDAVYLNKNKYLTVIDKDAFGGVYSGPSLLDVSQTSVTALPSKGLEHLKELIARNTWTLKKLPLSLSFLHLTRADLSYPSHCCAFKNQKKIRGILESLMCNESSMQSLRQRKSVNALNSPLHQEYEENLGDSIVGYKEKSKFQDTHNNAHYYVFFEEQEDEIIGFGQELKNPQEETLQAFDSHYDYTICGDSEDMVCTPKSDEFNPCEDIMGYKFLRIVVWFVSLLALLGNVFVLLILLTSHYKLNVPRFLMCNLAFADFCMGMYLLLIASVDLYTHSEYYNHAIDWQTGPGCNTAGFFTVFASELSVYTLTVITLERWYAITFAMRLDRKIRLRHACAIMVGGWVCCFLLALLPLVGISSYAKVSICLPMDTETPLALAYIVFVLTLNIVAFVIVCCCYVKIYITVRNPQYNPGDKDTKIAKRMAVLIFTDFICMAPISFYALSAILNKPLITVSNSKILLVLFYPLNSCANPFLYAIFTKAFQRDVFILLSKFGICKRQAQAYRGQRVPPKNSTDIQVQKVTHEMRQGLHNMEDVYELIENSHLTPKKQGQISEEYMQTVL
Chain of Estrogen receptor (Homo sapiens) (P03372 whole entry, looked up): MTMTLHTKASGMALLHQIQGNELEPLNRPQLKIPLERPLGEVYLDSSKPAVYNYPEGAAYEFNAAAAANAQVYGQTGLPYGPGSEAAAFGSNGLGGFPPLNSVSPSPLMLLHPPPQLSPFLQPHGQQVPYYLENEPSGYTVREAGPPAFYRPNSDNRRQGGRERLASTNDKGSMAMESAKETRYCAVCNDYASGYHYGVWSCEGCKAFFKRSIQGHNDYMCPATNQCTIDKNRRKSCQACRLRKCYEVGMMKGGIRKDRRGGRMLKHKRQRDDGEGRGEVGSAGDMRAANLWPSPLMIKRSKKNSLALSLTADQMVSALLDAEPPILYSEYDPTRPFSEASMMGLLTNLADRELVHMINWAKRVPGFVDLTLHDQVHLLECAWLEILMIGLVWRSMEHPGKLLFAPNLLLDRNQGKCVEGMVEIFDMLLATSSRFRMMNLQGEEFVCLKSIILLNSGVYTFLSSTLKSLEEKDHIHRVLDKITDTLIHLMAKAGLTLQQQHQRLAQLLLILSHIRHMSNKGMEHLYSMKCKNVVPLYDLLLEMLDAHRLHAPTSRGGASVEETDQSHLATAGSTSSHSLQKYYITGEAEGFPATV
Chain of Progesterone receptor (Homo sapiens) (P06401 whole entry, looked up): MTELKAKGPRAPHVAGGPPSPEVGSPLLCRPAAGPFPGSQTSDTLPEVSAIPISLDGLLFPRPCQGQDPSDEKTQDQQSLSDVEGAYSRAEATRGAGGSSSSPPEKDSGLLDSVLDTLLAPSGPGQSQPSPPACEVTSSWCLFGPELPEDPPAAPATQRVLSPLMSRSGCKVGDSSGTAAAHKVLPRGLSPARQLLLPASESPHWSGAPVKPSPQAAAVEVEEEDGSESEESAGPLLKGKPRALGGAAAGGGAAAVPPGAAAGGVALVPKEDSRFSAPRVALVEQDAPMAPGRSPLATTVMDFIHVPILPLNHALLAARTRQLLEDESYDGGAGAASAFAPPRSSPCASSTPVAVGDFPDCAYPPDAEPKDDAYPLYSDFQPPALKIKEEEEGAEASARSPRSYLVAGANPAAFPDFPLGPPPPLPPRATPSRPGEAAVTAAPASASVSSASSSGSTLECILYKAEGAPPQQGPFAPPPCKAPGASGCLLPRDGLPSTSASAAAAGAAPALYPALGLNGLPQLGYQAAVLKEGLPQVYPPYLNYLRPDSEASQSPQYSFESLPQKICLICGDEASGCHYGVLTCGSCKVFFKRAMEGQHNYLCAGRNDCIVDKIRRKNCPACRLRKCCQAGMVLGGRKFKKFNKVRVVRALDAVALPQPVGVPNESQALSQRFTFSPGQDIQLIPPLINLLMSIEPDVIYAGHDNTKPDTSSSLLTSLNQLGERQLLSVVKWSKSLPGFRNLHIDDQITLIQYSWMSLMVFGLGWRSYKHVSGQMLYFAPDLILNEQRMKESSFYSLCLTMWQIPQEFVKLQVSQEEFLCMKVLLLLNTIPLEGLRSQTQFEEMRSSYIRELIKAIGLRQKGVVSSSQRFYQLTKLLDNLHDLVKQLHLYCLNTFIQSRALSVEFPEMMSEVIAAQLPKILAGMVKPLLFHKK
Chain of Androgen receptor (Homo sapiens) (P10275 whole entry, looked up): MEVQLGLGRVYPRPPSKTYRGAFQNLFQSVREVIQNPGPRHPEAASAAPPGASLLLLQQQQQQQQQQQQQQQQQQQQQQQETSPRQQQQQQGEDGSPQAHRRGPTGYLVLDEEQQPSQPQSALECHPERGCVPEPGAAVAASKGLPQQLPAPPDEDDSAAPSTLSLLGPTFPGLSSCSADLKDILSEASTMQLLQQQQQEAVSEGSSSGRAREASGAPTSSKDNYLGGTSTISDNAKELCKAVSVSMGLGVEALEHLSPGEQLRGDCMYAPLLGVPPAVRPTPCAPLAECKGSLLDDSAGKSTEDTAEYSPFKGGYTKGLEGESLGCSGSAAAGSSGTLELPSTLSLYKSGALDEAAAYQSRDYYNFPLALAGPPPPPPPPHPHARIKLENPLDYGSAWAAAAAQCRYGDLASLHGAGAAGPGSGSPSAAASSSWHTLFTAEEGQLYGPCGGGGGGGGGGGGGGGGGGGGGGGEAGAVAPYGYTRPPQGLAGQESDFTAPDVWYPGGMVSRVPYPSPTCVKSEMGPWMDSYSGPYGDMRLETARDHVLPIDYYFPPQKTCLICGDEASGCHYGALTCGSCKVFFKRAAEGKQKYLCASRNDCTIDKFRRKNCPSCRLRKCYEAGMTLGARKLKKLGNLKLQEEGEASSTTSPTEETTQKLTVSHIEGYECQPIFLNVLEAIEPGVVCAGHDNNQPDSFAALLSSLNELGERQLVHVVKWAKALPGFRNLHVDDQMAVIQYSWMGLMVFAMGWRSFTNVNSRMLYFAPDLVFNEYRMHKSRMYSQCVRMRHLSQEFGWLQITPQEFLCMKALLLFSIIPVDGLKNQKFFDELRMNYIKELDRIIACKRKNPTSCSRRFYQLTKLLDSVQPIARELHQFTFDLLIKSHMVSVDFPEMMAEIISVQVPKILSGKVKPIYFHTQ

CCCCCC(C)OC(=O)COc1ccc(Cl)c2cccnc12 (stereo not drawn)
inactive: Potency [1] | Potency [3] | Potency [4] | outcome [5] | Potency [6] | Potency [7] | Potency [8]
active: Potency [2] 54.5 µM

COc1cc(S(=O)(=O)O)c(C)cc1N=Nc1c(O)ccc2cc(S(=O)(=O)O)ccc12
inactive: Potency [2] | Potency [3] | Potency [4] | Potency [8]
active: Potency [1] 27.3 µM | Potency [7] 17.2 µM

C[C@H]1NCc2cc(-c3ccc4c(=O)c(C(=O)O)cn(C5CC5)c4c3OC(F)F)ccc21
inactive: activity change, negative = cytotoxicity [1] -2.32% [at 19 µM] | activity change, negative = cytotoxicity [2] -4.82% [at 19 µM] | activity change, negative = cytotoxicity [3] 2.92% [at 19 µM] | activation [4] -0.399% [at 19 µM] | cAMP activity change [5] -2.09% [at 18.9 µM] | activity change, negative = cytotoxicity [7] 1.35% [at 19 µM] | activation [8] -1.22% [at 19 µM]

Cl[Si](Cl)(c1ccccc1)c1ccccc1
inactive: Potency [1] | Potency [2] | Potency [3] | Potency [4] | outcome [5] | Potency [6] | Potency [7] | Potency [8]

CC(C)NC[C@@H](O)COc1ccc(CC(N)=O)cc1
inactive: Potency [1] | Potency [2] | Potency [3] | Potency [4] | outcome [5] | Potency [6] | Potency [7] | Potency [8]

C#CC1(O)CC[C@H]2[C@@H]3CCC4=CCCC[C@@H]4[C@H]3CC[C@@]21C (stereo partly drawn)
active: Potency [2] 61.1 µM and 29.8 µM | Potency [3] 61.1 µM and 26.6 µM | Potency [4] 611 nM and 473 nM | Potency [8] 0.486 µM
inactive: Potency [1] | Potency [6] | Potency [7]

CC(C)CCOC(=O)/C=C/c1ccccc1
inactive: Potency [1] | Potency [2] | Potency [3] | Potency [4] | outcome [5] | Potency [7] | Potency [8]

Clc1nnc(Cl)c2ccccc12
inactive: Potency [2] | Potency [3] | Potency [4] | Potency [7] | Potency [8]
active: Potency [1] 15.3 µM

CCCCCCCCCCCCCCCC[N+](C)(C)CC
active: Potency [1] 48.7 µM and 18.8 µM | Potency [2] 54.6 µM and 11.9 µM | Potency [3] 34.5 µM and 23.7 µM
inactive: Potency [4] | outcome [5] | Potency [6] | Potency [7] | Potency [8]

COc1ccc2c(c1)c(CC(=O)OC/C=C(\C)CC/C=C(\C)CCC=C(C)C)c(C)n2C(=O)c1ccc(Cl)cc1
inactive: Potency [1] | Potency [2] | Potency [3] | Potency [4] | Potency [7]

CC(=O)[C@H]1CC[C@H]2[C@@H]3CCC4=CC(=O)CC[C@]4(C)[C@H]3CC[C@]12C
active: Potency [1] 60.8 µM | Potency [2] 54.2 µM and 61.1 µM | Potency [3] 54.2 µM and 61.1 µM
inactive: Potency [4] | Potency [7]

c1cnccn1
inactive: Potency [1] | Potency [2] | Potency [3] | Potency [4] | outcome [5] | Potency [6] | Potency [7] | Potency [8]

O=C(O)c1cccc(C(F)(F)F)c1
inactive: Potency [1] | Potency [2] | Potency [3] | Potency [4] | outcome [5] | Potency [6] | Potency [7] | Potency [8]

Nc1nc2c(ncn2COCCO)c(=O)[nH]1
inactive: Potency [1] | Potency [2] | Potency [3] | Potency [4] | outcome [5] | Potency [6] | Potency [7] | Potency [8]

[Cl][Pt-2]([Cl])([Cl])[Cl]
active: Potency [6] 34.5 µM
inactive: Potency [1] | Potency [2] | Potency [3] | Potency [4] | outcome [5] | Potency [7] | Potency [8]

Cc1cc(C(C)(C)C)cc(C)c1CC1=NCCN1
inactive: Potency [1] | Potency [2] | Potency [3] | Potency [4] | outcome [5] | Potency [6] | Potency [7] | Potency [8]

C#C[C@]1(OC(C)=O)CC[C@H]2[C@@H]3CCC4=C[C@@H](OC(C)=O)CC[C@@H]4[C@H]3CC[C@@]21C
active: Potency [4] 53.1 nM | Potency [8] 0.0237 µM
inactive: Potency [1] | Potency [3] | outcome [5]

CCC(C)n1ncn(-c2ccc(N3CCN(c4ccc(OC[C@H]5CO[C@](Cn6cncn6)(c6ccc(Cl)cc6Cl)O5)cc4)CC3)cc2)c1=O (stereo partly drawn)
inactive: Potency [1] | Potency [3] | Potency [4] | outcome [5] | Potency [6] | Potency [7] | Potency [8]

CCOC(=O)Cn1cccc1-c1nc(-c2ccc(OC)cc2)c(-c2ccc(OC)cc2)s1
inactive: Potency [1] | outcome [9] | Potency [3] | Potency [4] | Potency [7] | Potency [8]
